Results filed as inconclusive are left out. Calls of active or inactive are those of the source. Calls follow the shape of the dose curve; as a rule, active = well fitted cell-killing curve with a large enough effect; inconclusive = small, poorly fitted or top-dose-only effect, or effect the other way; inactive = flat fitted curve, though single readings scatter.
How the values were obtained:
Assay in all cases: Primary qHTS to identify gynecologic anti-cancer compounds using libraries of approved drugs and bioactive compounds (AID 1345084); also: nearly all actives have a fitted effect of over 55% in size
Settings in all cases: Gynecologic cancer cell panel viability, ATPlite luminescence, 48 h; series mostly up to 57.5 µM
[1] = tested on: OV90
How it was run: (§1)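 48 h compound exposure at 37 C, 5% CO2; five-point qHTS. ATPlite luminescence readout of cell ATP.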

[2] = tested on: SKOV3
How it was run: as §1

[3] = tested on: Tov-21-G
How it was run: as §1

[4] = tested on: Tov112D
How it was run: as §1

[5] = tested on: PA-1
How it was run: as §1
% is scaled to controls: 0 for no effect and ±100 for the full control effect; potency is read from the fitted curve at half-maximal effect.

CC1(C)CC[C@]2(C(=O)O)CC[C@]3(C)C(=CCC4[C@@]5(C)C(=O)C[C@H](O)[C@@](C)(CO)C5CC[C@]43C)[C@@H]2C1 (stereo partly drawn)
inactive: Potency [1] | Potency [2] | Potency [3] | Potency [4]

COc1cc(Cc2cnc(N)nc2N)c(C(C)C)cc1OC
inactive: Potency [5] | Potency [2] | Potency [3] | Potency [4]

C[C@@H]1C[C@@H](O)[C@@]23CO[C@]2(CO)C[C@@H](O)CC3[C@@]12CC(c1ccoc1)OC2=O (stereo partly drawn)
inactive: Potency [5] | Potency [3] | Potency [4]

O=C(/C=C/c1ccc(O)c(O)c1)O[C@H]1[C@H](OC2CCCCC2O)O[C@H](CO)[C@@H](O)[C@@H]1O (stereo partly drawn)
inactive: Potency [1] | Potency [3] | Potency [4]

CC(=O)O[C@@H]1CC2C(C)(C)C(=O)C=C[C@]2(C)C2CC[C@]3(C)C(=CC(=O)[C@@H]3c3ccoc3)[C@@]21C (stereo partly drawn)
inactive: Potency [5] | Potency [2] | Potency [3] | Potency [4]

CC(C)=CCC[C@](C)(O[C@@H]1O[C@H](CO[C@@H]2O[C@@H](CO)[C@H](O)[C@H]2O)[C@@H](O)[C@H](O)[C@H]1O)[C@H]1CC[C@]2(C)[C@@H]1[C@H](O)C[C@@H]1[C@@]3(C)CC[C@H](O[C@@H]4O[C@H](CO)[C@@H](O)[C@H](O)[C@H]4O[C@@H]4O[C@H](CO)[C@@H](O)[C@H](O)[C@H]4O)C(C)(C)[C@@H]3CC[C@]12C
inactive: Potency [1] | Potency [2] | Potency [3] | Potency [4]

CCC(C)/C=C(C)/C=C/C1=CC2=C(Cl)C(=O)C(C)(OC(C)=O)C(=O)C2=CN1C(CCCN=C(N)N)C(=O)O (stereo not drawn)
inactive: Potency [1] | Potency [2] | Potency [3] | Potency [4]

c1ccc2c(Nc3nnc(-c4ccncc4)s3)cccc2c1
inactive: Potency [5] | Potency [4]

C[C@@H]1CC[C@]2(C(=O)O)CC[C@]3(C)C(=CCC4[C@@]5(C)C[C@@H](O)[C@@H](O)C(C)(C)C5CC[C@]43C)C2[C@]1(C)O (stereo partly drawn)
inactive: Potency [1] | Potency [3] | Potency [4]

C=C1C2(C)CC3C4(C)OC(C5OC56C4=CC(=O)OC6(C)C)C3(C)C13C(=O)OC(C)C3(O)C2=O (stereo not drawn)
inactive: Potency [1] | Potency [2] | Potency [3] | Potency [4]

Cc1nnc(-c2ccc3occ(-c4ccc(S(C)=O)cc4)c3c2)o1 (stereo not drawn)
inactive: Potency [2] | Potency [3] | Potency [4]

CC1CCC2C(C(=O)O)=CC3(O)CC(C)(C)CC123 (stereo not drawn)
inactive: Potency [1] | Potency [2] | Potency [3] | Potency [4]

CC1(CO)CC(O)C2(C)CCC3(C)C(=CCC4C5(C=O)CCC(OC6OC(C(=O)O)C(O)C(O)C6OC6OC(C(=O)O)C(O)C(O)C6O)C(C)(C)C5CCC43C)C2C1 (stereo not drawn)
inactive: activity change, negative = cytotoxicity [1] 0.842% [at 11.6 µM] | activity change, negative = cytotoxicity [3] 10.3% [at 11.6 µM] | activity change, negative = cytotoxicity [4] 20.1% [at 11.6 µM]

CC(=O)O[C@@H](C[C@@H]1C=C(C)C(=O)O1)[C@H](C)[C@H]1CCC2[C@@]3(C)CC[C@H](O[C@@H]4O[C@H](CO)[C@@H](O)[C@H](O)[C@H]4O[C@@H]4O[C@@H](C)[C@H](O)[C@@H](O)[C@H]4O)C(C)(C)C3CC[C@@]2(C)[C@@]12COC(=O)C2 (stereo partly drawn)
inactive: activity change, negative = cytotoxicity [1] 15.4% [at 11.6 µM] | activity change, negative = cytotoxicity [2] 14.4% [at 11.6 µM] | activity change, negative = cytotoxicity [3] 2.35% [at 11.6 µM] | activity change, negative = cytotoxicity [4] 13.8% [at 11.6 µM]

CC(O)CCc1ccc(O[C@@H]2O[C@H](CO)[C@@H](O)[C@H](O)[C@H]2O)cc1 (stereo partly drawn)
inactive: Potency [5] | Potency [2] | Potency [3] | Potency [4]

O=C(NC/C=C/CN1CCN(c2cccc(Cl)c2Cl)CC1)c1ccc(-c2ccccn2)cc1
inactive: Potency [1] | Potency [3] | Potency [4]

COc1ccc(-c2ccn(CC[C@](C)(C(=O)NO)S(C)(=O)=O)c(=O)c2)c(F)c1
active: Potency [1] 15.8 µM | Potency [3] 25.1 µM

— PubChem BioAssay (NCATS)
